16 compounds from PubChem BioAssay (Tox21) can be followed below.

Results filed as inconclusive are left out. Active and inactive are the calls of the source. The call rests on the fitted dose curve; in most records, active means well fitted curve in the direction sought with a large enough effect in the repeat runs; inconclusive means weak or mixed curves; inactive means no such curve, though single readings can be large; an effect the other way counts as inactive or inconclusive.

The target of assay [1] is Voltage-gated inwardly rectifying potassium channel KCNH2 (Homo sapiens) (UniProt Q12809). In words: Human Ether-a-go-go-Related Gene (hERG) channel small molecule antagonists: fluorescence cell-based qHTS assay (AID 1671200). A digest of the protocol: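 Fluorescence at 540 nm emission (480 nm excitation) was recorded kinetically for 2 min at 1-second intervals once the thallium-containing stimulus reached cells previously loaded with FluxOR II dye.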
In general terms: Block of hERG is tested as a sign of cardiac risk.

The target of assay [2] is Cytochrome P450 1A2 (Homo sapiens) (UniProt P05177). In words: Cytochrome P450 Family 1 Subfamily A Member 2 (CYP1A2) small molecule antagonists: luciferase reporter qHTS assay (AID 1671199). A digest of the protocol: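 Quantitative high-throughput format using the P450-Glo CYP1A2 system. Reaction initiated by NADPH regeneration solution, 1 h at room temperature, then stopped with detection reagent; luminescence measured 20 min later.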
(Reporter assays use an easily measured gene product as a stand-in for the process of interest.)

In assay [3] the target is Cytochrome P450 3A4 (Homo sapiens) (UniProt P08684). Put plainly: Cytochrome P450 Family 3 Subfamily A Member 4 (CYP3A4) small molecule antagonists: luciferase reporter qHTS assay (AID 1671201). A digest of the protocol:
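qHTS, 1536-well. CYP3A4 + proluciferin substrate, cpd 10 min RT → NADPH regen 1 h RT → detection reagent 20 min → luminescence (RLU). Ketoconazole positive control.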
Further: nearly all actives have a fitted effect of over 50% in size.
Potency means the concentration at half of the fitted maximal effect.

Voltage-gated inwardly rectifying potassium channel KCNH2 (Homo sapiens), sequence (Q12809 whole entry, looked up): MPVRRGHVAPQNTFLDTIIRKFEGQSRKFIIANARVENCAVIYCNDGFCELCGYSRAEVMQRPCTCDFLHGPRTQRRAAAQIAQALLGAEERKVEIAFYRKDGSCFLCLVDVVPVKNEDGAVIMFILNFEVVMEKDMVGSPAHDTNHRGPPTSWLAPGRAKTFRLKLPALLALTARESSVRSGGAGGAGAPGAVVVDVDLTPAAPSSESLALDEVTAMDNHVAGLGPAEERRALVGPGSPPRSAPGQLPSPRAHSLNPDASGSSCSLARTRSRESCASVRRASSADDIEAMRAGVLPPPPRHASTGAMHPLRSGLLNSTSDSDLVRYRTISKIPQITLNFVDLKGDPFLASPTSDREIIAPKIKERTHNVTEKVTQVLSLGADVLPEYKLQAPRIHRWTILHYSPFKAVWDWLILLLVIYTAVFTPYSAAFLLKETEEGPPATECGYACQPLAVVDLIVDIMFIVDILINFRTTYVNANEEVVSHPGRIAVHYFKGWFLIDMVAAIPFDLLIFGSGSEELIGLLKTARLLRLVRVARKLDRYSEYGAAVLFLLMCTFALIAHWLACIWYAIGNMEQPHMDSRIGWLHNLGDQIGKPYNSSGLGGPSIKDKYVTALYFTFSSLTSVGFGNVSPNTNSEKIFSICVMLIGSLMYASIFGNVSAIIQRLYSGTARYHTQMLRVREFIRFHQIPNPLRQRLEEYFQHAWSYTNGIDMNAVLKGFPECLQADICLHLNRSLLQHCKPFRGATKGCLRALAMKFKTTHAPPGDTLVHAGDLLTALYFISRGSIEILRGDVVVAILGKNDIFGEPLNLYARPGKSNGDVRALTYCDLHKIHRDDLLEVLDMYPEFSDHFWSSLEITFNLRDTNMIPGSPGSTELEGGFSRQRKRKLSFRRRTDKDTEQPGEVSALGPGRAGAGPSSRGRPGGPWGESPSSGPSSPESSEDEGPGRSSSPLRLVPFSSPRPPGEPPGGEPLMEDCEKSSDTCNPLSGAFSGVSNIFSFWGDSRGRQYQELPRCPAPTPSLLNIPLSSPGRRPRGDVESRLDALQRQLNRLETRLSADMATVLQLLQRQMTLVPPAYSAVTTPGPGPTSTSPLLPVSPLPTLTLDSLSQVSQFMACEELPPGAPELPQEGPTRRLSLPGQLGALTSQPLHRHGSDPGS
Cytochrome P450 3A4 (Homo sapiens), sequence (P08684 whole entry, looked up): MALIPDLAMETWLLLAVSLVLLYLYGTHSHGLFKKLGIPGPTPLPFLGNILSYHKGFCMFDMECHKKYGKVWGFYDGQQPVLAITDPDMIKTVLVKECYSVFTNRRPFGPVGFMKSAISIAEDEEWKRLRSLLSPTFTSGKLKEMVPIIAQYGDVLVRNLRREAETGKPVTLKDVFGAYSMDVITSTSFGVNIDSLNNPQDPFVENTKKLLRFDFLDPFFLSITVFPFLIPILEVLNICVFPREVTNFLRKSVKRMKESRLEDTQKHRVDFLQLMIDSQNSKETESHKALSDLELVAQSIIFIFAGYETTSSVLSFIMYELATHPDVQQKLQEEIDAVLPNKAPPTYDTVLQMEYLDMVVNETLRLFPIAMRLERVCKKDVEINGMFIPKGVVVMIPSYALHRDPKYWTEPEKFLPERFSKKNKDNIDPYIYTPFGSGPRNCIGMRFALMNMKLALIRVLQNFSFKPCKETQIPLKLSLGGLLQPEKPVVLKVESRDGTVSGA
Cytochrome P450 1A2 (Homo sapiens), sequence (P05177 whole entry, looked up): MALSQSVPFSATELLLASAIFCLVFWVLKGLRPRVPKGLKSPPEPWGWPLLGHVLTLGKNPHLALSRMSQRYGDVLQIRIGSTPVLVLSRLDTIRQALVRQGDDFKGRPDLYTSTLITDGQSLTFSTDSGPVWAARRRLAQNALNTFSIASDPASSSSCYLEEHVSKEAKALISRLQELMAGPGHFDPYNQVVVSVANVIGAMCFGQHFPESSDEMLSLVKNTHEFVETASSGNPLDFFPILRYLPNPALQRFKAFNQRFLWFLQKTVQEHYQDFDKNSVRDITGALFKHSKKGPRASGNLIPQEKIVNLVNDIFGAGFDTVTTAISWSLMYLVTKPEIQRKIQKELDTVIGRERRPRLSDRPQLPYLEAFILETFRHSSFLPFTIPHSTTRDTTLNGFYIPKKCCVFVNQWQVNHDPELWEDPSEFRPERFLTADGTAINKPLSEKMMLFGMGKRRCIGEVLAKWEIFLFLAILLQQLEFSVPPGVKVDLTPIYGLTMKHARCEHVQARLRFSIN

Take `On1ccccc1=S`: in assay [1], the Potency entry is “inactive”. Same read-out and setting: next, `Cc1ccc(O)c(C(C)(C)C)c1`: “inactive”.

For the compound `CCC(Cl)C(Cl)C(Cl)CC(Cl)C(Cl)C(C)Cl` (centres undefined), the Potency in assay [2] was 35.6 µM (active). Also, the Potency entry in assay [3] is “inactive”. Take `CC(C)(C)CC(C)(C)c1ccc(OCCOCC[N+](C)(C)Cc2ccccc2)cc1`: the Potency result in assay [2] and in assay [3] was “inactive” in each case. `Nc1ccccc1O`: the Potency in assay [2] was 15.7 µM (active); in assay [3], 31.3 µM (active).

With `C[C@@H](NCCCc1cccc(C(F)(F)F)c1)c1cccc2ccccc12`, in assay [1], the Potency is 10.7 µM (active). On to `Cc1cc(O)c(C(C)(C)C)cc1C(C)(C)C`, for which the Potency in assay [2] is 35.6 µM (active); in assay [3], 31.7 µM (active). As to `CCCN(CCC)c1c([N+](=O)[O-])cc(C(F)(F)F)c(N)c1[N+](=O)[O-]`, the Potency in assay [2] is 2 µM (active); in assay [3], 12.6 µM (active). In the same order, the values of `Nc1ccc2cc(S(=O)(=O)O)cc(O)c2c1N=Nc1ccccc1C(F)(F)F` are 39.9 µM (active) and “inactive”. In the same order, the values of `Cc1ccc(O)c2ncccc12` are 15.5 µM (active) and “inactive”.

`Cc1cc(N)c(S(=O)(=O)O)cc1Cl`: the Potency result in assay [2] and in assay [3] was “inactive” throughout. Regarding `Cc1[nH]nc2c1N=C(c1ccccc1Cl)c1cc([N+](=O)[O-])ccc1N2`, the Potency in assay [2] was 63.3 µM (active); in assay [3] it was 3.99 µM (active). The corresponding values for `CCCCCCCCCCCC[N+](C)(C)CCCCCCCCCCCC` are 71 µM (active) and 35.6 µM (active). The corresponding values for `C/C=C1/C(=O)C[C@H]2[C@@H]3CCC4=CC(=O)CC[C@]4(C)[C@H]3CC[C@]12C` are 39.8 µM (active) and “inactive”. The corresponding values for `CCCCCCCCCCCCc1ccc(O)cc1` are 22.4 µM (active) and 35.6 µM (active). As to `CCC(C)Nc1ccc(NC(C)CC)cc1` (centres undefined), the Potency in assay [2] was 40.7 µM (active); in assay [3], 8.12 µM (active).
